In PubChem BioAssay (NCI):
Compounds without any hit were thinned out: in the full panel of roughly 79,000, 15% have a hit. Activity calls are given as the source filed them. No stated cut-off is given here; in the data, active means growth inhibition above about 70%; inactive means the rest.

assay: NCI Yeast Anticancer Drug Screen. Data for the bub3 strain (AID 167); details: S. cerevisiae bub3 mutant strain, at 3.7 µM, active compounds read high
In short: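 Steps: expose the mutant yeast strain to compound; grow alongside vehicle-treated cultures; measure growth; express inhibition against the vehicle cultures.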

Question: With S=C(S)NN1CCOCC1 as the compound, how does the growth inhibition read?
Answer: Its growth inhibition is 59% (inactive).

Question: For COc1cc2c3c(cccc3c1)C(=O)N(CCN(C)C)C2=O, which growth inhibition is on record?
Answer: Its growth inhibition is -12% (inactive).

Question: Which growth inhibition does the source give for COC(=O)C1=C(C)NC(C)=C(C(=O)OCCCN2CCC(c3ccccc3)(c3ccccc3)CC2)C1c1cccc([N+](=O)[O-])c1 (stereo not given) here?
Answer: Its growth inhibition is 16% (inactive).

Question: Which growth inhibition does the source give for c1ccc2c(c1)Oc1cccc3cccc-2c13 here?
Answer: The growth inhibition was -6% (inactive).

Question: Which growth inhibition does the source give for CN(C)CCOc1ccc2c(c1)C/C(=C/c1ncc([N+](=O)[O-])n1C)C2=O here?
Answer: The growth inhibition was 10% (inactive).

Question: With Cc1ccc(CCC2=CCCc3c2ccc2ccccc32)cc1 as the compound, how does the growth inhibition read?
Answer: Its growth inhibition is -2% (inactive).

Question: Which growth inhibition does the source give for CNC(=O)OCc1c(COC(=O)NC)c(-c2ccc(Cl)c(Cl)c2)n2c1CCC2 here?
Answer: Its growth inhibition is -61% (inactive).

Question: Which growth inhibition does the source give for Clc1ccccc1C1OC1c1ccccc1Cl (stereo not given) here?
Answer: Its growth inhibition is -53% (inactive).

Question: Which growth inhibition does the source give for O=[N+]([O-])c1cc(CCl)ccc1CCl here?
Answer: The growth inhibition was 2% (inactive).

Question: For O=C1C=CC(=O)c2c(O)c(Nc3ccc(OC(F)(F)F)cc3)c(Cl)c(O)c21, which growth inhibition is on record?
Answer: Its growth inhibition is -8% (inactive).

Question: With S=c1[nH]nc(Nc2ccc(Cl)cc2)s1 as the compound, how does the growth inhibition read?
Answer: The growth inhibition was -1% (inactive).

Question: For Cn1ccnc1Oc1ccc(Cl)cc1, which growth inhibition is on record?
Answer: Its growth inhibition is -3% (inactive).

Question: For BrCc1cccc2ccc3cccc(CBr)c3c12, which growth inhibition is on record?
Answer: Its growth inhibition is -14% (inactive).

Question: Which growth inhibition does the source give for O=C1c2ccccc2-c2nc3ccccc3nc21 here?
Answer: The growth inhibition was -13% (inactive).

Question: For CCCCCCCCCCCCCCCCCCNC, which growth inhibition is on record?
Answer: The growth inhibition was 15% (inactive).

Question: For Oc1ccc(NCn2c(=S)sc3ccccc32)cc1, which growth inhibition is on record?
Answer: Its growth inhibition is 32% (inactive).

Question: Which growth inhibition does the source give for O=C1C2CC[C@@H]3C(=O)C(Cl)(Cl)[C@@H]3CCC2C1(Cl)Cl (stereo not given in full) here?
Answer: The growth inhibition was 2% (inactive).

Question: For CC[n+]1ccc2c(C)c3[nH]c4ccc(O)cc4c3c(C)c2c1, which growth inhibition is on record?
Answer: The growth inhibition was -16% (inactive).

Question: With Cc1ccc(-n2cc(-c3ccc(Cl)cc3)c(C#N)c2N)cc1 as the compound, how does the growth inhibition read?
Answer: Its growth inhibition is -5% (inactive).

Question: With CC(=O)[O][Bi]([c]1ccccc1)[c]1ccccc1 as the compound, how does the growth inhibition read?
Answer: The growth inhibition was 13% (inactive).

Question: With CC1=C(SCCO)C(=O)c2ccccc2C1=O as the compound, how does the growth inhibition read?
Answer: Its growth inhibition is -1% (inactive).

Question: With C/C(=N\O)C1CC2C=C(C#N)C1N(Cc1ccccc1)C2 (stereo not given) as the compound, how does the growth inhibition read?
Answer: The growth inhibition was -5% (inactive).

Question: Which growth inhibition does the source give for CC(Br)C(=O)c1ccc2cc(Br)c3ccccc3c2c1 (stereo not given) here?
Answer: Its growth inhibition is -1% (inactive).

Question: For Nc1nc(-c2cccnc2)cc(-c2cc(-c3cccnc3)nc(N)n2)n1, which growth inhibition is on record?
Answer: The growth inhibition was -6% (inactive).

Question: With CC(C)=CC(=O)O[C@@H]1CC(C)(C)CC2C3=CCC4[C@]56CC[C@](O)(OC5)C(C)(C)C6CC[C@@]4(C)C3(C)CC[C@]21C(=O)O (stereo not given in full) as the compound, how does the growth inhibition read?
Answer: The growth inhibition was 27% (inactive).

Question: For CCC(C)COC(=O)c1ccc(N=Cc2ccc(C=Nc3ccc(C(=O)OCC(C)CC)cc3)cc2)cc1 (stereo not given), which growth inhibition is on record?
Answer: The growth inhibition was 3% (inactive).

Question: For Oc1cccc2c(Cl)ccnc12, which growth inhibition is on record?
Answer: The growth inhibition was 54% (inactive).

Question: For O=C(O)c1cccc(-c2c3ccc(=O)cc-3oc3cc(O)ccc23)c1, which growth inhibition is on record?
Answer: The growth inhibition was 29% (inactive).

Question: With CN(CCc1ccccn1)c1ccc2c(c1)Cc1ccccc1-2 as the compound, how does the growth inhibition read?
Answer: The growth inhibition was -4% (inactive).

Question: With Cc1cc(S(=O)(=O)/N=C(/NN)NNc2cccc(C(F)(F)F)n2)c(S)cc1Cl as the compound, how does the growth inhibition read?
Answer: The growth inhibition was 1% (inactive).

Question: For O=C1C2C(C(=O)N1c1ccc(OCc3ccccc3)cc1)C1c3ccccc3C2C2CCCCN21 (stereo not given), which growth inhibition is on record?
Answer: The growth inhibition was -8% (inactive).

Question: Which growth inhibition does the source give for Nc1ccccc1CC(O)C(=O)O (stereo not given) here?
Answer: The growth inhibition was -14% (inactive).

Question: For O=C(O)C1CCCCC1c1c2ccc(=O)c(O)c-2oc2c(O)c(O)ccc12 (stereo not given), which growth inhibition is on record?
Answer: Its growth inhibition is 6% (inactive).

Question: For Cc1ccc2ccc(O)cc2c1, which growth inhibition is on record?
Answer: The growth inhibition was 10% (inactive).

Question: For O=C1C(=O)c2ccccc2C=C1[N+](=O)[O-], which growth inhibition is on record?
Answer: The growth inhibition was 3% (inactive).

Question: With COC(=O)c1ccc(NCC2=CC(=O)C=CC2=O)cc1O as the compound, how does the growth inhibition read?
Answer: Its growth inhibition is 10% (inactive).

Question: For C(CCSC1=NCCN1)CSC1=NCCN1 (tested in a mixture with another compound), which growth inhibition is on record?
Answer: The growth inhibition was 12% (inactive).

Question: For N#Cc1c(N)[nH]c2ccc(Sc3ccccc3)cc12, which growth inhibition is on record?
Answer: The growth inhibition was -6% (inactive).

Question: Which growth inhibition does the source give for CCNc1nnc(CSc2nc(-c3ccccc3)c(-c3ccccc3)[nH]2)s1 here?
Answer: The growth inhibition was -29% (inactive).

Question: For CC[C@@]1(O)C(=O)OCc2c1cc1n(c2=O)Cc2cc3c(N)cccc3nc2-1, which growth inhibition is on record?
Answer: The growth inhibition was -32% (inactive).
